Experimental data taken from PubChem BioAssay (NCATS).
Inconclusive results are not listed. More than one record can exist for a structure, and the calls need not agree. A number with no mark means an inactive call. The source made the active and inactive calls. Calls come from the whole dose curve; as a rule, active = well fitted inhibition curve with a large enough effect; inconclusive = small, poorly fitted or top-dose-only effect; inactive = flat fitted curve, though single readings scatter.

Tested on: not listed separately
Assay: Drug repurposing screens with cells derived from glioblastoma tumor samples (AID 1345199); note: nearly all actives have a fitted effect of over 40% in size
Details: GBM patient neurospheres viability, ATP luminescence, 48 h; tumour line A
In short: (§1)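 Four patient lines of CD133+ GBM neurospheres were screened at several concentrations; hits were retested in those lines plus three slower-growing GBM lines, using 48-hour treatment and ATP-based viability.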
% is set by controls: 0 for no effect and ±100 for the full control effect; potency is the fitted concentration of half-maximal effect.

With `CN1CCCC(CC2c3ccccc3Sc3ccccc32)C1` (stereo not given) as the molecule, how does the Potency read?
The Potency was 2.24 µM (active).

Which Potency does the source give for `COc1cc2c(cc1OC)[C@@H]1CC(=O)[C@@H](CC(C)C)CN1CC2` here?
The Potency was 28.2 µM (active).

Which Potency does the source give for `COc1ccc(/C=C/C(=O)c2ccc(OC)cc2OC)cc1` here?
The Potency was 35.5 µM (active).

With `c1ccc(CNCCNCc2ccccc2)cc1` as the molecule, how does the Potency read?
The Potency was 22.4 µM (active).

With `NC(=O)C(=O)N/N=C/c1ccc([N+](=O)[O-])o1` as the molecule, how does the Potency read?
Its Potency is 35.5 µM (active).

Which Potency does the source give for `Cc1nc2n(c(=O)c1CCN1CCC(c3noc4cc(F)ccc34)CC1)CCC[C@H]2O` here?
The Potency was 15.8 µM (active).

For `Clc1ccc2c(c1)CCc1cccnc1C2=C1CCNCC1`, which Potency is on record?
The Potency was 5.01 µM (active).

For `Cc1c(C)n(Cc2ccccc2)c2ccc(C(=O)OCCN(C)C)cc12`, which Potency is on record?
The Potency was 11.2 µM (active).

For `O=C(Nc1ccc(Cl)c(Cl)c1)C1CC1`, which Potency is on record?
Its Potency is 28.2 µM (active).

For `c1ccc(-c2ccc(C(c3ccccc3)n3ccnc3)cc2)cc1` (stereo not given), which Potency is on record?
Its Potency is 3.55 µM (active).

For `CC(=O)c1ccc2c(c1)N(CCCN1CCC(CCO)CC1)c1ccccc1S2`, which Potency is on record?
Its Potency is 11.2 µM (active).

For `CNC(=O)CN(CCN(CCN(CC(=O)[O-])CC(=O)NC)CC(=O)[O-])CC(=O)[O-].O.[Gd+3]`, which Potency is on record?
The Potency was 35.5 µM (active).

Same assay, conditions: GBM patient neurospheres viability, ATP luminescence, 48 h; tumour line B

Which Potency does the source give for `CN1CCCC(CC2c3ccccc3Sc3ccccc32)C1` (stereo not given) here?
The Potency was 12.6 µM (active).

With `N[C@H](Cc1c[nH]c2ccccc12)C(=O)O` as the molecule, how does the Potency read?
Its Potency is 35.5 µM (active).

Which Potency does the source give for `Clc1ccc2c(c1)CCc1cccnc1C2=C1CCNCC1` here?
The Potency was 12.6 µM (active).

Same assay, conditions: GBM patient neurospheres viability, ATP luminescence, 48 h; tumour line D

With `COc1ccc(/C=C/C(=O)c2ccc(OC)cc2OC)cc1` as the molecule, how does the Potency read?
Its Potency is 12.6 µM (active).

For `Clc1ccc2c(c1)CCc1cccnc1C2=C1CCNCC1`, which Potency is on record?
The Potency was 20 µM (active).

Which Potency does the source give for `Cc1c(C)n(Cc2ccccc2)c2ccc(C(=O)OCCN(C)C)cc12` here?
Its Potency is 10 µM (active).

For `O=C(Nc1ccc(Cl)c(Cl)c1)C1CC1`, which Potency is on record?
The Potency was 20 µM (active).

Which Potency does the source give for `c1ccc(-c2ccc(C(c3ccccc3)n3ccnc3)cc2)cc1` (stereo not given) here?
Its Potency is 11.2 µM (active).

Tested on: astro (control astrocytes)
Assay: as above
Details: viability, ATP luminescence, 48 h; series mostly up to 45.9 µM; activity, negative = cell killing: at the top concentration
In short: as §1

For `COc1cc(/C=C/C(=O)O[C@H]2CC[C@]34C[C@]35CC[C@]3(C)[C@@H]([C@H](C)CCC=C(C)C)CC[C@@]3(C)[C@@H]5CC[C@H]4C2(C)C)ccc1O`, which Potency is on record?
The Potency was 17.8 µM (active).

For `O=c1ccc2ccccc2o1`, which “activity, negative = cell killing” value is on record?
The value was -19.1%.

For `c1ccc(CNCCNCc2ccccc2)cc1`, which “activity, negative = cell killing” value is on record?
Its value is -18.2%.

Which Potency does the source give for `CNC(=O)CN(CCN(CCN(CC(=O)[O-])CC(=O)NC)CC(=O)[O-])CC(=O)[O-].O.[Gd+3]` here?
Its Potency is “inactive”.

Which Potency does the source give for `CC(=O)OCC(=O)[C@@]1(O)[C@H](C)C[C@H]2[C@@H]3CCC4=CC(=O)C=C[C@]4(C)[C@@]3(F)[C@@H](O)C[C@@]21C` here?
Its Potency is “inactive”.
